Screens as filed in PubChem BioAssay.
This is a sample that favours compounds with a hit; in the whole collection about 7.4% have one here.
NPC1 promoter act: qHTS Assay for NPC1 Promoter Activators; Huh7 NPC1 promoter luciferase reporter, 24 h; Potency, µM (doses to about 9.22 µM), without a hit: top-dose activation, actives largely listed as activators; 320,000 tested, 2.4% active; AID 485313, 2010; also: % of control where 0% means no effect; nearly all actives have a fitted effect of over 60% in size
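NPC1 promoter–luciferase Huh7 cells; 24 h compound; luminescence.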
p53 reactivation: qHTS assay for re-activators of p53 using a Luc reporter | H1299 p53-A138V BP100-luciferase reporter, luminescence, 24 h | Potency, µM (series often up to 92.2 µM), inactives show top-dose activity change, positive = activation, hits mostly activators | 320,000 tested, 0.063% active; also: % of control where 0% means no effect; nearly all actives have a fitted effect of over 45% in size
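H1299 (p53-null), stable ts p53-A138V + BP100-Luc; 1000 cells/well, Opti-MEM/10% FBS; cpd 4 pt, 1:5; 24 h, 37 deg C, 5% CO2; detection reagent 10 min RT; luminescence.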
FLuc counter: qHTS profiling assay for firefly luciferase inhibitor/activator using purifed enzyme and Km concentrations of substrates (counterscreen for miR-21 project); Luciferin 4-monooxygenase (Photinus pyralis), P08659; purified FLuc, Km substrates, luminescence inhibition; Potency, µM (series often up to 57.5 µM), without a hit: at the highest dose activity change, negative = inhibition, most hits filed as inhibitors; 360,000 tested, 6.9% active;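 also: plate controls were vehicle for no effect and reference inhibitor for full effect; nearly all actives have a fitted effect of over 55% in size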
Target sequence (P08659 whole entry, looked up): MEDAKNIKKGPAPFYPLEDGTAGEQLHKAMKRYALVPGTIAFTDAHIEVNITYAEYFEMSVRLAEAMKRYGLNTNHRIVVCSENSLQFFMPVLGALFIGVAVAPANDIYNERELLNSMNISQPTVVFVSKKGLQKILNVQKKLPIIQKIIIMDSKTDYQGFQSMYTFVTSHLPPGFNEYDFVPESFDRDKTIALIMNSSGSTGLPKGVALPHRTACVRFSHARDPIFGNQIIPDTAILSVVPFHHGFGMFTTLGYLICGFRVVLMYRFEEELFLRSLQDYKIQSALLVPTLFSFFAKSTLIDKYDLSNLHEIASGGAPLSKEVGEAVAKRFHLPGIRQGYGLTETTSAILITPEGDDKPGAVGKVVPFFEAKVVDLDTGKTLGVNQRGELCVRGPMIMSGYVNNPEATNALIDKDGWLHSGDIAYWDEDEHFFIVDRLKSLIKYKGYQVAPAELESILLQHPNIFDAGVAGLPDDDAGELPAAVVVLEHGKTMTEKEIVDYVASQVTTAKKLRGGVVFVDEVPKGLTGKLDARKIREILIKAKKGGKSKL
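Purified P. pyralis luciferase (10nM final) with 10uM D-luciferin and 10uM ATP (Km levels) in 50mM Tris acetate pH 7.5, 10mM Mg acetate, 0.01% Tween-20, 0.05% BSA; qHTS 6-point titration, ~60 µM downward; luminescence read.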
SMN2 splice up: qHTS Assay for Enhancers of SMN2 Splice Variant Expression. HEK293 SMN2-luciferase splicing reporter, luminescence, 30-36 h. Potency, µM (top dose mostly 46.1 µM), inactives show at the top dose activity change, positive = activation, usual class: activators. 210,000 tested, 2.8% active; also: % of control where 0% means no effect; nearly all actives have a fitted effect of over 55% in size
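qHTS luciferase splicing reporter: luminescence rises when SMN2 exon 7 is included in transfected HEK293 cells. Compound exposure lasted 30-36 h at 37C, with 4.5 mM final sodium butyrate as control, followed by a ONE-Glo read.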
Rab9 promoter act: qHTS Assay for Rab9 Promoter Activators | Huh7 Rab9 promoter-luciferase reporter, luminescence, 24 h | Potency, µM (titrated, usually from 9.22 µM), for inactives: top-dose activation, negative = inhibition, hits mostly activators | 320,000 tested, 2.8% active | AID 485297, 2010; also: % of control where 0% means no effect; nearly all actives have a fitted effect of over 60% in size
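Using Huh7 cells stably transfected with Rab9 promoter–luciferase, compounds were incubated 24 h at 37 °C, 5% CO2; luciferase luminescence was read 10 min after reagent addition.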
ELG1 genotox: qHTS screen for small molecules that induce genotoxicity in human embryonic kidney (HEK293T) cells expressing luciferase-tagged ELG1; HEK293T ELG1-luciferase reporter, luminescence, 16 h; Potency, µM (top dose mostly 46 µM), for the others: at the top dose activity change, positive = activation, usual class: activators; 330,000 tested, 1.3% active; AID 504466, 2011; also: % of control where 0% means no effect; nearly all actives have a fitted effect of over 60% in size
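Screening used a luciferase reporter fused to human ELG1 in HEK293T cells. Luminescence was read on a CCD plate imager after 16 hr exposure and 30 min ONE-Glo incubation.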
Numbers without * were called inactive; u = inconclusive; x = no result shown; [ ] = dose if it differs, or a comment. Calls follow the shape of the dose curve; as a rule, active = well fitted curve in the direction sought with a large enough effect; inconclusive = small, poorly fitted or top-dose-only effect, or another doubt; inactive = no such curve, though single readings can be large; an effect the other way counts as inactive or inconclusive. Potency is read from the fitted curve at half-maximal effect.

SMILES | NPC1 promoter act | p53 reactivation | FLuc counter | SMN2 splice up | Rab9 promoter act | ELG1 genotox
O=C(O)CNc1ccc(C(=O)O)cc1 | x | x | x | -7.7%[9.22 µM] | x | x
COc1ccc(-n2ccn3c(CC(C)(C)CC(=O)O)nnc3c2=O)cc1 | x | x | -5.3% | -3.4% | x | x
COc1ccc(C(=O)Nc2nc3cc4c(cc3s2)OCO4)c(OC)c1 | 0.794µM* | 0.7% | 0.426µM* | x | 0.794µM* | u
CS(=O)(=O)c1ccc2nc(NC(=O)c3cccc(NS(=O)(=O)c4ccc(F)c(F)c4)c3)sc2c1 | 12.5% | 11.5% | 23.9µM* | -0.5% | 1.4% | -2.2%
O=C(Nc1cccc(O)c1)c1ccc(Br)cc1 | u | u | 12µM* | 3.6% | u | 5.8µM*
CC(C)c1ccc(NC2CCCN(C(=O)CCc3cn[nH]c3)C2)cc1 (centres undefined) | -2.7% | -5.6% | 4.6% | x | 0.1% | -4.7%
COc1ccc(OC)c(NC(=O)COC(=O)c2cc3c(s2)CCC3)c1 | 1.5% | 13.8% | -6.3% | 4.8% | -7.5% | 4.3%
Cc1ccc(-n2ncc(Cl)c2C(=O)NC2CC2)cc1 | 3.16µM* | 16.8% | 10.7µM* | x | 1.78µM* | u
COc1ccc(C2=NOC(Cn3nc(C(=O)O)cc3-c3ccccc3)C2)cc1 (centres undefined) | -0.7% | 3.8% | 0.1% | x | 0.3% | -1.8%
COc1ccc(NC(=O)c2ccc(Oc3ncccn3)cc2)cc1 | 15.5% | 6.0% | 16.9µM* | 12.1% | u | u
Cc1csc(=O)n1CCC(=O)OCC(=O)NCc1ccc(F)cc1 | -2.7% | 6.2% | 0.9% | x | 0.1% | -1.3%
COc1cc(-c2nc(Cn3nnc(C(=O)Nc4ccccc4)c3C)c(C)o2)cc(OC)c1OC | x | x | -10.9% | -4.3% | x | x
Cc1nc2ccccn2c1C(=O)N/N=C/c1ccc(F)cc1 | 6.8% | x | -3.7% | x | 10.0% | 3.2%
Cc1ccc(S(=O)(=O)Nc2ccc(F)cc2)cc1C(=O)N1CCOCC1 | x | 3.3% | x | x | x | 1.1%
COCCNC(=O)c1cccc(OC2CCN(Cc3ccc(Cl)c(F)c3)CC2)c1 | -3.7% | x | 0.4% | x | -7.6% | -8.1%
O=C(CCN1C(=O)C2CCCCC2C1=O)Nc1nc2c(F)cc(F)cc2s1 (centres undefined) | 2.51µM* | u | -19.4% | x | 1.41µM* | u
Cc1ccc(CNC(=O)CSc2ncc3c(n2)-c2ccc(Cl)cc2N(Cc2ccccc2)S3(=O)=O)cc1 | x | x | -0.2% | x | x | x
CC(C)c1ccc(C(CC(=O)O)NC(=O)c2cccs2)cc1 (centres undefined) | -2.6% | -4.5% | -7.4% | 9.8% | -1.3% | 1.1%
Clc1ccc(-c2cn3cccnc3n2)cc1Cl | u | 28.2% | 16.9µM* | u | u | u
COc1cccc(/C=N/Nc2ccc(S(=O)(=O)O)cc2)c1O | -8.1% | -0.8% | u | -4.9% | -0.5% | 1.8%
Cc1cccc(NC(=O)c2cnc3ccccn3c2=O)c1 | 0.631µM* | 18.4% | 0.675µM* | 0.708µM* | 0.316µM* | 0.411µM*
COc1cc(C(=S)N2CCOCC2)cc(OC)c1OC(=O)c1cccc(C)c1 | -3.3% | x | 10.3% | x | -2.9% | -8.6%
CCc1ccc(NC(=S)N2CCCC(C(F)(F)F)C2)cc1 (centres undefined) | 1.4% | 18.9% | 15.1µM* | -12.1% | 2.2% | 4.2%
CN(C)c1ccc(/C=N/NC(=O)c2cc(-c3ccc4c(c3)OCO4)n[nH]2)cc1 | u | 8.1% | 12µM* | x | -6.2% | 4.3%
COCCn1c(C)cc(C2=NNC(=Nc3ccccc3F)SC2)c1C | u | -10.0% | 0.536µM* | -31.0% | 0.4% | u
SMILES | NPC1 promoter act | p53 reactivation | FLuc counter | SMN2 splice up | Rab9 promoter act | ELG1 genotox
COc1ccccc1C(=O)n1nc(-c2ccccc2)nc1NCc1ccc(Cl)cc1 | x | x | -1.7% | -1.1% | x | x
O=C(Nc1nc2ccc(F)cc2s1)c1ccccn1 | u | 9.1% | 0.536µM* | -54.1% | 0.0891µM* | u
CC(=O)c1ccc(Nc2ncnc3c2oc2ccccc23)cc1 | 1.41µM* | u | u | 1.58µM* | u | 2.06µM*
Cc1ccc(-n2c(=O)c3c4c(sc3n(Cc3cc(=O)n5cc(Cl)ccc5n3)c2=O)CCC4)cc1C | x | x | -4.2% | -2.4% | x | x
Cc1ccc(C)c(CSc2nnc(-c3ccccn3)n2N)c1 | 4.8% | -0.6% | -10.0% | -9.6% | 14.0% | -4.1%
CCCCCn1cnc2sc(-c3ccccc3)cc2c1=O | 2.51µM* | 11.1% | 6.75µM* | u | 2.24µM* | 13.4%
O=C(O)CC[C@@H](C(=O)O)N1C(=O)[C@@H]2[C@@H]3CC[C@H](C3)[C@@H]2C1=O | x | x | x | -5.2%[9.22 µM] | x | x
O=C(Nc1ccccc1C(=O)NCC1CCCO1)c1ccccc1 (centres undefined) | -3.9% | 1.0% | -12.3% | 3.8% | -6.7% | -0.1%
Cc1cc(NC(=O)c2ccc(Cl)cc2Cl)no1 | 1.41µM* | x | 8.49µM* | x | 2.82µM* | u
CCc1nnc(SCC(=O)Nc2ccc3ccccc3c2)n1N | x | 1.4% | x | x | x | -0.6%
COc1ccc(N(Cc2cc3cc(C)ccc3[nH]c2=O)C(C)=O)cc1 | -2.5% | u | 0.7% | x | -1.8% | -5.4%
CCSc1nnc2c(n1)[nH]c1c(C)cccc12 | 0.4% | u | 12µM* | -36.8% | 5.62µM* | u
COc1ccc(-c2cc(C(=O)NCc3ccco3)c3ccccc3n2)cc1 | 0.1% | -5.7% | 6.75µM* | x | 10.9% | -0.4%
COc1ccc(S(=O)(=O)c2c(O)c3ccc(C(=O)Nc4ccccc4)cc3[nH]c2=O)cc1 | -0.9% | 7.7% | u | x | -2.2% | -1.0%
COc1ccc(CC(=O)N2CCc3cc(OC)c(OC)cc3C2COc2ccc(F)cc2)cc1 (centres undefined) | x | x | -11.1% | x | x | x
COc1ccc(S(=O)(=O)Nc2cccc(-c3ccc(N4CCCCCC4)nn3)c2)cc1 | x | x | 6.75µM* | x | x | x
Cn1c(CN2CCOCC2)nnc1SCC(=O)Nc1ccc2c(c1)OCCO2 | 15.9% | 1.7% | 1.3% | 8.91µM* | -2.7% | 6.7%
COc1ccccc1N(/N=C1\Sc2ccccc2C1=O)C(C)=O | 25.5% | u | 12µM* | x | 4.47µM* | 0.92µM*
CSc1nc(O)c(C(c2ccccc2)c2c(O)nc(SC)[nH]c2=O)c(=O)[nH]1 | -5.1% | x | 4.5% | x | 4.9% | -0.2%
CSc1nc(O)c(N=Nc2ccc(F)cc2F)c(=O)[nH]1 | u | u | 0.849µM* | x | 25.9%[1.84 µM] | u
COc1ccccc1NC(=O)COC(=O)c1cc2c(s1)CCC2 | -2.8% | 1.2% | 8.49µM* | x | 2.9% | -0.4%
COc1ccc(C(=O)/C=C/c2ccc(OC(=O)c3cc(OC)c(OC)c(OC)c3)cc2)cc1 | -3.2% | 17.6% | 4.2% | -9.7% | -2.2% | u
O=c1cc(-c2ccccc2)nc2cc(-c3ccc(F)cc3)[nH]n12 | x | x | u | 10.3% | x | x
O=C(c1ccccc1)c1ccc2c(c1)OCCCO2 | 1.78µM* | u | 8.49µM* | x | 1.41µM* | u
